Most compounds without a hit are left out; they make up all but 3% or so of the library.
TWEAK-Fn14 inh: TWEAK-Fn14 signaling inhibition | inhibition, % at 10 µM | AID 1159606 | TWEAK-stimulated Fn14 reporter cells, luciferase luminescence, 8 h | hit rate 2% among 360,000; in the data active = inhibition above about 50%
LGR2 antag: blocks bursicon-induced cAMP signaling via Drosophila LGR2 | inhibition, % at 9.99 µM | hit rate 0.35% among 380,000 | HEK293 LGR2, CRE-luciferase, bursicon-stimulated, 4 h;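 active = drop in luminescence signal, shown as inhibition above about 50% in the replicate tests, limit read from the data, passing the limit was not always enough; inconclusive = probably only some replicates passing the limit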;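 note: agonist challenge used bursicon conditioned medium at about half maximal strength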
MITF TRPM1 inh: MITF TRPM1 promoter inhibition in SK-MEL-5 cells. inhibition, % at 12.5 µM. AID 488899. hit rate 0.83% among 330,000. SK-MEL-5 TRPM1 promoter luciferase, 24 h;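 active = mean inhibition across replicates of 60% or more, whatever share of single replicates reaches that level; inconclusive = some that reach 60%, reason not given; inactive = mean inhibition across replicates below 60%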
MITF act: activators of MITF-driven TRPM1 promoter activity in SK-MEL-5 cells; hit rate 0.75% among 300,000; SK-MEL-5 TRPM1-promoter luciferase, 24 h; % of positive control, neutral wells = 0; activation, % at 12.5 µM;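 active = mean activation of at least 80% with every replicate also reaching 80%; inconclusive = mean reaches 80% but some replicate falls short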
TROY signal inh: inhibitors of TROY-dependent NF-kB signaling; inhibition, % at 10 µM; Q293 LMP1-TROYcd NF-kB luciferase reporter, 4 h; hit rate 0.98% among 360,000;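 active = compounds whose plate-normalised and pattern-corrected inhibition of the luciferase reporter signal at the single screening dose is 50% or more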
LMP1 NFkB inh: Epstein-Barr LMP1 NF-kappaB reporter inhibition | hit rate 0.69% among 350,000 | LMP1-induced NF-kappaB luciferase reporter cells, luminescence | inhibition, % at 12.5 µM; in the data active = inhibition above about 41%; inconclusive = no clear call, values can overlap the other calls
A number is an active result; 0 = inactive; ? = inconclusive; - = no result shown.

SMILES | TWEAK-Fn14 inh | LGR2 antag | MITF TRPM1 inh | MITF act | TROY signal inh | LMP1 NFkB inh
Cc1nc(NC(=O)c2ccccc2)sc1-c1csc(NCc2ccccc2)n1 | 0 | - | 0 | 0 | 0 | 0
O=C(Oc1ccc(NC2=C(Cl)C(=O)c3ccccc3C2=O)cc1)c1ccc([N+](=O)[O-])cc1 | 0 | - | 82 | 0 | 0 | 0
CC[N+](C)(C)Cc1ccccc1Br | 0 | 0 | 0 | 0 | 0 | 82.9
COc1nc(Cl)cn(-c2ccc(C)cc2)c1=O | 0 | 0 | 0 | 0 | 0 | 0
CC1(Cc2ccc(Cl)cc2)C(=O)Nc2ccc(-c3ccc(F)c(Cl)c3)cc21 (centres undefined) | 0 | 0 | - | - | 0 | -
Cc1ccc(SCCN2CCC(C(C)(C)C)CCC2=O)cc1 (centres undefined) | 0 | 0 | 0 | 0 | 0 | 0
Cc1noc(C)c1NC(=O)Nc1cccc2c1O[C@H](CN(C)S(C)(=O)=O)[C@@H](C)CN([C@@H](C)CO)C2=O | - | 0 | - | - | - | -
COCC(=O)N1C[C@H](C)[C@@H](OC)CN(C)C(=O)c2ccc(NC(=O)c3ccc(F)cc3)cc2OC[C@H]1C | - | 0 | - | - | - | -
O=C1C(Cl)=C(Nc2ccc3cn[nH]c3c2)C(=O)c2ccccc21 | 0 | 0 | 106 | 0 | 0 | 0
CN(C)C(=O)[C@@H]1[C@@H](CO)[C@@H]2Cn3c(ccc(-c4ccncc4)c3=O)[C@@H]2N1Cc1ccccc1 | - | 0 | - | - | - | -
COc1cc(SC)ccc1C(=O)Nc1ccc(Cl)cn1 | 91 | 100 | 0 | 0 | 74 | 68
C[C@H](CO)N1C[C@H](C)[C@@H](CN(C)C(=O)NC2CCCCC2)OCCCC[C@H](C)Oc2ccc(NS(=O)(=O)c3cccs3)cc2C1=O | - | 0 | - | - | - | -
Cc1cc(OCC(=O)Nc2ccncc2)ccc1Br | 88 | - | 0 | 0 | - | 0
Clc1ccc2c(NCCNC3CCCCC3)ccnc2c1 | 0 | 0 | 94.9 | 0 | 0 | 0
O=C1c2ccccc2NC(c2ccc(-c3cccs3)o2)N1O (centres undefined) | 0 | 0 | 0 | 83 | 0 | ?
COC(=O)c1c(-c2ccc(S(C)(=O)=O)cc2)sc2ccc(OC)cc12 | 0 | 0 | 0 | 107 | 0 | 0
Cc1cc(N/N=C/c2ccc(O)c(C)c2O)nc(-c2ccccc2O)n1 | 66 | 0 | 0 | 0 | 0 | 0
S=C(Nc1ccccc1)Nc1ccc(OCc2ccccc2)cc1 | 0 | - | 0 | 0 | 0 | 0
O=C(NCc1ccccc1F)C1CCN(C(=O)Nc2ccc(F)cc2)CC1 | 99 | 0 | 0 | 0 | 0 | 0
COc1ccc(-c2cc(C(F)(F)F)nc(S(=O)(=O)CCCC(=O)Nc3cccc(O)c3)n2)cc1OC | 96 | ? | - | - | 53 | -
CCCN1CCC(N2CCCC(C(=O)O)C2)CC1 (centres undefined) | 61 | 0 | 0 | 0 | 0 | 0
Cc1ccc(NC(=O)c2sc3ccccc3c2Cl)nc1 | 75.4 | 0 | 0 | 0 | 52.1 | 0
O=C(C/C=N/OCc1ccc(Cl)cc1)c1cnc(-c2ccccc2)s1 | 0 | 0 | 0 | - | 0 | 0
O=C(Nc1nc(-c2ccc(S(=O)(=O)N3CCCC3)cc2)cs1)c1cccs1 | 54.8 | - | 0 | 0 | 53.3 | 0
C[C@@H]1CN([C@@H](C)CO)S(=O)(=O)c2ccc(C3=CCCCC3)cc2O[C@@H]1CN(C)S(=O)(=O)c1ccc(F)cc1 | - | 0 | - | - | - | -
SMILES | TWEAK-Fn14 inh | LGR2 antag | MITF TRPM1 inh | MITF act | TROY signal inh | LMP1 NFkB inh
O=C(Nc1ccccc1Oc1ccccc1)c1cc([N+](=O)[O-])ccc1Cl | 53.7 | 0 | 0 | 0 | 0 | 0
OCC1OC(n2cnc3c(NCc4ccco4)ncnc32)C(O)C1O (centres undefined) | 0 | 0 | ? | 0 | 0 | 0
COC(=O)c1cc(=O)n(Cc2ccco2)c(=Nc2ccc(F)cc2)s1 | 56 | - | - | - | 0 | 0
CCOc1ccccc1Nc1nc(-c2sc(NC(=O)c3cccc(Cl)c3)nc2C)cs1 | 64 | - | 0 | 0 | 0 | 0
Cc1noc(C)c1NC(=O)N(C)C[C@@H]1OCCCC[C@H](C)Oc2ccc(NS(=O)(=O)c3ccc(Cl)cc3)cc2C(=O)N([C@@H](C)CO)C[C@@H]1C | - | 0 | - | - | - | -
O=C(c1ccccc1Br)N1CCN(Cc2ccc3c(c2)OCO3)CC1 | 0 | 0 | 0 | 0 | 0 | 43
CC(C)Cc1nc2oc3c(NCc4cccnc4)ncnc3c2c2c1CCC2 | 0 | 0 | 0 | - | 0 | 0
Cc1ccccc1Cn1ccc(NC(=O)c2nn(C)cc2[N+](=O)[O-])n1 | 87 | 0 | 0 | 0 | 78 | 0
COc1ccc(NC(=O)c2cc3c(CO)cnc(C)c3oc2=Nc2cccc(F)c2)c(OC)c1 | 0 | 0 | 0 | 0 | 0 | 47
CCCC#Cc1cnc2c(c1)C(=O)N([C@@H](C)CO)C[C@H](C)[C@H](CN(C)C(=O)C1CCOCC1)O2 | - | 0 | - | - | - | -
Cc1cccc(/C=C/C(=O)c2ccc([N+](=O)[O-])o2)c1 | 61.4 | 101.2 | - | ? | 0 | 0
N#Cc1c(N2CCCC(O)C2)nc(N)c2c(N)nc3c(c12)CC(=O)N3C12CC3CC(CC(C3)C1)C2 (centres undefined) | 76.1 | - | 0 | 0 | 0 | 0
CCCCCCCN(C(=O)CCl)c1cccc(C)c1 | 0 | 0 | 0 | 0 | 0 | 0
O=C(Cc1ccccc1)N1C[C@H]2[C@@H](c3ccccc31)[C@H](CO)N2C(=O)c1cccc(F)c1 | - | 0 | - | - | - | -
Cc1nc2nc[nH]c2cc1Br | 67 | - | 0 | 0 | - | 0
C[C@H](O)C#Cc1cnc2c(c1)C(=O)N([C@H](C)CO)C[C@@H](C)[C@@H](CN(C)C(=O)c1ccncc1)O2 | - | 0 | - | - | - | -
C[C@H](CO)N1C[C@H](C)[C@@H](CN(C)S(C)(=O)=O)Oc2ncc(C3=CCCC3)cc2C1=O | - | 0 | - | - | - | -
COCC(=O)N(C)C[C@@H]1Oc2ncc(C#C[C@@H](C)O)cc2C(=O)N([C@H](C)CO)C[C@@H]1C | - | 0 | - | - | - | -
FC(F)Oc1ccc(C2=Nn3c(nnc3-c3ccccc3Cl)SC2)cc1OCC1CC1 | 0 | 0 | 0 | 0 | 0 | 0
CCCCCOC(=O)c1c(N)n(CCOC)c2nc3ccccc3nc12 | 0 | - | 61 | 0 | 0 | 0
O=c1c(-c2ccc(O)cc2)coc2cc(O)cc(O)c12 | 0 | 0 | 0 | 100 | 0 | 0
O=C(N/N=C/c1ccccn1)c1cc(-c2ccc(Cl)cc2)nc2ccccc12 | 0 | 0 | 81 | 0 | 0 | 0
Cc1cc(C)n(CC(O)Cn2c3ccccc3c3ccccc32)n1 (centres undefined) | 0 | 0 | 0 | 0 | 0 | 0
COc1ccc2nc(C)cc(Sc3nc4ccccc4s3)c2c1 | 88 | 0 | 0 | 0 | 0 | 0
N/C(=N\c1nc2ccccc2o1)NC(=O)/C=C/c1ccccc1 | 54.5 | 0 | 0 | 0 | 0 | 0
COc1ccc(NC(=O)Nc2ccc3c(c2)[C@H]2C[C@H](CC(=O)O)O[C@H](CO)[C@H]2O3)cc1 | - | 0 | - | - | - | -
CCOC(=O)N1CCN(C2=C(NS(=O)(=O)c3ccccc3)C(=O)c3ccccc3C2=O)CC1 | 0 | 0 | 0 | 0 | 0 | 0
COc1cc(OC)c(C(=O)/C=C/c2ccccc2)c(O)c1O | 63.9 | 0 | 0 | 0 | 0 | 0

Screening data as filed in PubChem BioAssay.
